# Reference: PubChem BioAssay AID1439 (NMMLSC, 2008)
# Hit rate of the full screen: of about 220,000 compounds, about 770 (0.35%) were called active. Another 15% or so got no clear call; they are omitted. Rule as the data show it: active = binding response below about 49% or above about 150%; inconclusive = no clear call, values can overlap the other calls; inactive = in between. Only a selection was taken, and actives are over-represented in it overall. Residues, ends and D or L forms follow the SMILES beside them. *: point of attachment. OPac = O=C(CO*)c1ccccc1; Bz = O=C(c1ccccc1)*
# Target: Guanine nucleotide-binding protein G(o) subunit alpha (Homo sapiens) (UniProt P09471)
# Experiment: compounds changing RGS7 association with Galphao – biochemical, multiplexed bead flow cytometry, primary screen (AID 1439);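 also: fluorescent Galphao held in activated GDP-AlF4 state binding bead-coupled RGS7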
# Conditions: at 10 µM, actives lie on both sides
# Sequence of Guanine nucleotide-binding protein G(o) subunit alpha (Homo sapiens) (P09471 whole entry, looked up): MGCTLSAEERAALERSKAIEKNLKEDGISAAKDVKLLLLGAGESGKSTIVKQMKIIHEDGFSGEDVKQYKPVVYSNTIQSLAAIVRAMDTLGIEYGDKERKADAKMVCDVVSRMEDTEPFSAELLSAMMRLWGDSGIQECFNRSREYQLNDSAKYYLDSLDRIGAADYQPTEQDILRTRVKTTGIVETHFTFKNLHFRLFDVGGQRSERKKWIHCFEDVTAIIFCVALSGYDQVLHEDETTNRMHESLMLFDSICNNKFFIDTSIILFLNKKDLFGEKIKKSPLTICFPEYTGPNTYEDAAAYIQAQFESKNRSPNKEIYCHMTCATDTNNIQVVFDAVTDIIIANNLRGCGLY
row,Compound,binding response (% of control)
1,CC(C)OCCCNC(=S)N1CCC(C(=O)c2ccc3c(c2)OCCO3)CC1,105% (inactive)
2,CCC(C)CN1CCC(CO)(Cc2ccccc2Cl)CC1 (centres undefined),103% (inactive)
3,COc1cccc(C(=O)NCCSc2ccc(Br)cc2)c1,16.5% [inhibitor] (active)
4,CC(=O)N1CCc2cc(Br)cc(S(=O)(=O)CCC(=O)Nc3c(C)n(C)n(-c4ccccc4)c3=O)c21,98.9% (inactive)
5,Cc1ccccc1C(=O)Nc1ccc(N2CCCCCC2)cc1,91.3% (inactive)
6,CN(c1ccccc1)c1ccc(/C=c2\s/c(=C(/C#N)C(=O)C(C)(C)C)n(Cc3ccco3)c2=O)cc1,421% (active)
7,O=C(Nc1cccc(F)c1)c1ccc(S(=O)(=O)N2CCCC2)cc1,97.7% (inactive)
8,O=C(NC1CCCC1)C(c1ccc(N2CCOCC2)cc1)N(C(=O)c1ccco1)c1ccccc1F (centres undefined),95.4% (inactive)
9,CCCn1c(SCC(=O)N2CCc3ccccc32)nnc1-c1ccncc1,96% (inactive)
10,CN(CC(=O)NC1CCCCC1)S(=O)(=O)c1ccc(Br)s1,99.1% (inactive)
11,Cc1ccc(N2C(=O)C3C(c4ccccc4)(C2=O)C3(c2ccccc2)c2ccccc2)cc1 (centres undefined),14.4% [inhibitor] (active)
12,C=CCn1c(=NC(=O)c2ccc(S(=O)(=O)N3CCCC3)cc2)sc2cc(NC(C)=O)ccc21,91.7% (inactive)
13,CCCC1C(c2ccccc2)C(C#N)(C#N)C2(C#N)CC1(N)NC2=O (centres undefined),152% (active)
14,COc1ccccc1C(=O)n1nc(-c2ccccc2)nc1N,100% (inactive)
15,NC(=O)C1(N2CCCCC2)CCN(C(=S)Nc2ccc(Cl)cc2)CC1,108% (inactive)
16,O=C(O)CCCCCNc1ncnc2ccc(Br)cc12,91.8% (inactive)
17,Cc1cc(C)n(CC(O)CN(c2ccccc2)S(=O)(=O)c2ccc3ccccc3c2)n1 (centres undefined),1.45% [inhibitor] (active)
18,CCOc1cc(NC(=O)c2ccccn2)c(OCC)cc1NC(=O)c1ccc(OC)cc1,107% (inactive)
19,Cc1ccc(N(CC(O)CN2CCCC2)S(=O)(=O)c2ccccc2)cc1 (centres undefined),99.4% (inactive)
20,O=C(Nc1ccn(Cc2ccc(F)cc2)n1)c1ccncc1,100% (inactive)

row,Compound,binding response (% of control)
1,CCOc1ccc(S(=O)(=O)Nc2nccs2)cc1,101% (inactive)
2,O=[N+]([O-])c1ccc2c(c1)C(N1CCOCC1)/C(=C/C1(O)CCCCC1)O2 (centres undefined),100% (inactive)
3,Cc1cc2nc(C)n(CCCNC(=O)Nc3ccccc3)c2cc1C,180% (active)
4,O=[N+]([O-])c1ccc(Sc2n[nH]c(-c3ccco3)n2)nc1,105% (inactive)
5,O=C(CNC(=O)c1ccccc1)NCC(=O)OCC(=O)c1ccccc1 (Bz-Gly-Gly-OPac),113% (inactive)
6,CC(=O)c1ccc(NC(=O)C(C)N(C)CC(=O)Nc2ccccc2Cl)cc1 (centres undefined),98.2% (inactive)
7,CCC(=O)Nc1nc(OC)cc(OC)n1,99.2% (inactive)
8,CCCC(=O)N=c1sc2cccc(F)c2n1C,18% [inhibitor] (active)
9,CCOC(=O)C1=C(C)NC(=O)N(C(C)=O)C1c1ccc(Cl)cc1 (centres undefined),104% (inactive)
10,CC(=O)NC(Cc1ccc(F)c(F)c1)C(=O)NC1CCN(C(=O)c2ccc(C)cc2)CC1 (centres undefined),95.6% (inactive)
11,Cc1ccc(S(=O)(=O)NCCc2nnc3ccc(SCc4cccnc4)nn23)cc1,95.6% (inactive)
12,COC(=O)c1cc2n(n1)CCCNC2=O,106% (inactive)
13,COc1cc2c(cc1OC)CN(C(=O)c1ccc(S(=O)(=O)N3CCCCCC3)cc1)CC2,89.7% (inactive)
14,N#Cc1nc(Cc2ccccc2)oc1NCCc1ccccc1,102% (inactive)
15,CCOc1cc(C(=O)N2CCc3cc(OC)c(OC)cc3C2)ccc1OC(F)F,159% (active)
16,O=C(CSc1nnc(-c2c[nH]c3ccccc23)o1)c1ccccc1,95.2% (inactive)
17,Cc1ccccc1CN1CCN(C(=O)c2cccc(F)c2)CC1,105% (inactive)
18,CCCNC(=O)c1c(Cl)cnn1-c1ccc(C)cc1,96.6% (inactive)
19,CN(C)C(=O)CSc1n[nH]c(-c2ccco2)n1,107% (inactive)
20,CS/C(=C\[N+](=O)[O-])Nc1ccc(C)cc1,106% (inactive)

row,Compound,binding response (% of control)
1,CN1CCN(CCCCOc2ccccc2-c2ccccc2)CC1,102% (inactive)
2,O=C(COc1ccccc1)N1CCc2ccccc2C1,103% (inactive)
3,COC(=O)CNC(=O)c1ccc(OC2CCN(C(=O)C3CC3)CC2)cc1,105% (inactive)
4,FC(F)Oc1ccccc1C1CC(c2ccc(Br)s2)Nc2ncnn21 (centres undefined),163% (active)
5,COc1cccc2c1OCC(CN1CCN(C3CCCCC3)C(CCO)C1)=C2 (centres undefined),103% (inactive)
6,Cc1cc(C2=NNC(=Nc3ccc(S(=O)(=O)N4CCOCC4)cc3)SC2)c(C)n1CC1CCCO1 (centres undefined),104% (inactive)
7,COc1ccc(N2C(=O)/C(=C\c3ccco3)N=C2SCC(N)=O)cc1Cl,93.9% (inactive)
8,COc1ccc(C2=NOC(COC(=O)c3ccc4ccccc4n3)C2)cc1 (centres undefined),97% (inactive)
9,CCOC(=O)c1ccc(N2C(=O)CC(N3CCN(C(=O)c4ccccc4)CC3)C2=O)cc1 (centres undefined),99.4% (inactive)
10,COc1ccc(C(=O)NC2CCN(C(=S)NCCc3ccccc3)CC2)cc1,91.3% (inactive)
11,Cc1ccc(C(=O)Nc2ccc(C)c(S(=O)(=O)N(C)C)c2)s1,99.1% (inactive)
12,C=CCn1c(=NC(=O)c2cccs2)sc2cc(NC(C)=O)ccc21,152% (active)
13,N#Cc1nc(-c2ccc(OCc3ccccc3)cc2)oc1NCCCN1CCOCC1,97.2% (inactive)
14,O=C(NCc1ccco1)C(=O)c1cn(CC(=O)N2CCCCCC2)c2ccccc12,93.9% (inactive)
15,Cc1c(C(=O)Nc2ccccc2Cl)oc2ccc(S(=O)(=O)N3CCC4(CC3)OCCO4)cc12,103% (inactive)
16,O=C(COC(=O)CCc1ccc(S(=O)(=O)N2CCOCC2)cc1)Nc1cccc(Cl)c1,99.8% (inactive)
17,Cc1cc(C)n(-c2ccc(Cl)c(C(=O)O)n2)n1,96.7% (inactive)
18,O=C(CN1CCCCC1)N1c2ccccc2Sc2ccc(C(F)(F)F)cc21,27.5% [inhibitor] (active)
19,NC(=O)CSc1c[nH]c2ccccc12,25.2% [inhibitor] (active)
